Data published in the supplement of paper PMC3334620.
The full ranking holds about 33,000 sequences; the median of “E-score (-0.5 to 0.5)” is about -0.01, and the highest 2% start at about 0.26. Shown is part of a subset that was picked to be rich in the highest values.

What follows are sequences tested against Ste12 (UniProt P13574) (assay: PBM E-score (8-mer binding enrichment) (E-score (-0.5 to 0.5)); higher = stronger / more preferred TF binding). Details: protein concentration: 200 nM; construct: GST-DNA-binding domain.
UniProt P13574, sequence (P13574 whole entry, the tested form may be a part): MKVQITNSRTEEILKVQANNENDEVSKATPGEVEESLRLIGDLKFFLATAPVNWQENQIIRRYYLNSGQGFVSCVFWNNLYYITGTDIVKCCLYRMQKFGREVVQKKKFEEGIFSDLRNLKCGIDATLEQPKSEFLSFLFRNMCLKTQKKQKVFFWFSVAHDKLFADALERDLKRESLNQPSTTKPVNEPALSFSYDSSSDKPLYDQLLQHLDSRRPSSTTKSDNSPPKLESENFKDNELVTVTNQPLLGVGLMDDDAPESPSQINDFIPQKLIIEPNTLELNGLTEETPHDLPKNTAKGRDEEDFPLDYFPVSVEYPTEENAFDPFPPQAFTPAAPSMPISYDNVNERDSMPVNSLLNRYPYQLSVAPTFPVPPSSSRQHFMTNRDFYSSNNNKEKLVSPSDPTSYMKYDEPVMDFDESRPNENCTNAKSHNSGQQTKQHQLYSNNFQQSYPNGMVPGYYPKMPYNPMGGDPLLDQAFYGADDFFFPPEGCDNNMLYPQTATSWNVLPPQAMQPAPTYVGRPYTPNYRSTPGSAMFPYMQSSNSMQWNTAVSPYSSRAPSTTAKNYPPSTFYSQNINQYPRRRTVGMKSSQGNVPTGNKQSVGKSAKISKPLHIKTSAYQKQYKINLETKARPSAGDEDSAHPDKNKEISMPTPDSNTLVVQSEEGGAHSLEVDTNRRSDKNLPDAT
Method in brief: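 Universal all-10-mer Agilent arrays, double-stranded by primer extension on fresh or once-stripped slides, were probed with about 100-200 nM GST-tagged yeast transcription factors made by PURExpress. Fluorescent anti-GST detected bound protein, and masliner normalised the scans. E-scores from the Universal PBM Analysis Suite were given to each ungapped eight-base word pooled with its reverse complement.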

Going from ACGGCAAG to ACGGCAAA, the “PBM E-score” value rises from 0.0378 to 0.277.

Compared with ACGGCAAT, CCACAAGG is lower in “PBM E-score” value: 0.0277 for the first, -0.107 for the second.

Going from GAGAGTAA to CGCCGCCC, the “PBM E-score” value rises from 0.142 to 0.239.

Going from CACCGCCC to ACCCGCCG, the “PBM E-score” value falls from 0.27 to 0.137.

Compared with TCCCGCCA, CACCGCCA is lower in “PBM E-score” value: 0.101 for the first, 0.0129 for the second.

Compared with CCCCGCCC, CCCCGCCG is lower in “PBM E-score” value: 0.347 for the first, 0.242 for the second.

Going from ACCCGCCC to AACCGCCC, the “PBM E-score” value falls from 0.361 to 0.00313.

Compared with GCCCGCCC, GCCCGCCA is lower in “PBM E-score” value: 0.257 for the first, -0.0776 for the second.

Compared with CCCCGCCA, ACCCTCAC is lower in “PBM E-score” value: 0.38 for the first, -0.029 for the second.

Going from AATATAAT to GATATAAA, the “PBM E-score” value falls from 0.138 to 0.0834.

Going from TGTAAAAA to TATAAAGA, the “PBM E-score” value falls from 0.334 to 0.0307.

Compared with AATATAAG, AATATAAA is higher in “PBM E-score” value: 0.198 for the first, 0.306 for the second.

Going from AGTAAAAA to TATAAAAA, the “PBM E-score” value rises from 0.214 to 0.27.

Compared with AATAAAAA, TATATAAA is higher in “PBM E-score” value: 0.229 for the first, 0.267 for the second.

Going from CATATAAA to CGTAAAAA, the “PBM E-score” value rises from 0.0963 to 0.126.

Going from TCCTGGCA to CTGCGCCC, the “PBM E-score” value falls from -0.0322 to -0.239.

Compared with ACCTACCT, CGCGGGTA is higher in “PBM E-score” value: 0.0101 for the first, 0.0349 for the second.

Going from GAGAGAGA to AAGCGGTA, the “PBM E-score” value rises from -0.0897 to 0.0316.

Compared with ATACTCGG, ACAAATCA is higher in “PBM E-score” value: -0.0182 for the first, 0.0844 for the second.

Going from CACCGTGC to ACGGGAGC, the “PBM E-score” value falls from 0.131 to -0.111.

Compared with TTTATAAA, GTTATAAA is lower in “PBM E-score” value: 0.271 for the first, 0.218 for the second.

First: CTTATAAA
Second: AGCTGTTG
The “PBM E-score” value of the first is higher: 0.223 for the first, -0.0338 for the second.

First: ACGAGCCT
Second: GAACACTA
The “PBM E-score” value of the first is higher: -0.0238 for the first, -0.13 for the second.

Compared with AAACACTG, AAACACTT is lower in “PBM E-score” value: 0.248 for the first, 0.12 for the second.

Compared with AAACACTC, CAACACTA is lower in “PBM E-score” value: 0.288 for the first, 0.0388 for the second.

First: AAACACTA
Second: GCGAGCCA
The “PBM E-score” value of the first is higher: 0.273 for the first, -0.0412 for the second.

Compared with CTGCAAGC, ATAAGCAA is higher in “PBM E-score” value: -0.141 for the first, 0.148 for the second.

Going from GGTTTCGA to TGTTCAAA, the “PBM E-score” value falls from 0.193 to 0.17.

First: CATTTCAA
Second: GGTTTCAA
The “PBM E-score” value of the first is lower: 0.214 for the first, 0.416 for the second.

Compared with CTTTTCAA, GATTTCAA is lower in “PBM E-score” value: 0.221 for the first, 0.159 for the second.

First: TATTTCAA
Second: ATTTTCAA
The “PBM E-score” value of the first is higher: 0.282 for the first, 0.193 for the second.

First: GTTTTCAA
Second: TCTTTCAA
The “PBM E-score” value of the first is higher: 0.32 for the first, 0.0772 for the second.

Compared with TGTTTCAA, AATTTCAA is lower in “PBM E-score” value: 0.484 for the first, 0.106 for the second.

Going from CCAGGAGA to GCCTGCGC, the “PBM E-score” value rises from -0.24 to -0.119.

Going from CTTCTGCC to TATCTTCA, the “PBM E-score” value rises from -0.122 to 0.15.

Compared with AACGATCT, ATAAGCCC is lower in “PBM E-score” value: 0.153 for the first, -0.0186 for the second.

First: GTGGAGGA
Second: GCTTTCAC
The “PBM E-score” value of the first is lower: -0.0464 for the first, 0.0706 for the second.

Compared with GATTTCAC, GGTTTCAC is higher in “PBM E-score” value: 0.111 for the first, 0.386 for the second.

First: ACTAGCTA
Second: ATTCTGAC
The “PBM E-score” value of the first is lower: -0.0308 for the first, 0.0839 for the second.

Compared with ATGAATGG, ATGAATGC is lower in “PBM E-score” value: 0.33 for the first, 0.138 for the second.

First: ATGAATGA
Second: AAGATCAC
The “PBM E-score” value of the first is higher: 0.192 for the first, -0.0426 for the second.

Going from GGCTGCTA to ATCTGATG, the “PBM E-score” value rises from -0.037 to 0.109.

First: GGGGCTAC
Second: ATAGGGCA
The “PBM E-score” value of the first is higher: -0.0752 for the first, -0.109 for the second.

Compared with CGCGGCGA, CCCGCCCA is higher in “PBM E-score” value: 0.126 for the first, 0.332 for the second.

Compared with CCCGCGCC, ACCGCCCT is lower in “PBM E-score” value: 0.168 for the first, -0.00709 for the second.

Going from TCCGCCCA to ACCGCCCC, the “PBM E-score” value rises from -0.107 to 0.348.

Going from CCCGCCCC to CCCGCCCG, the “PBM E-score” value falls from 0.32 to 0.233.

Compared with CCCGCCAC, CCCGCCGA is lower in “PBM E-score” value: 0.213 for the first, -0.0475 for the second.

Going from ACCGCCCG to CCCGCCGG, the “PBM E-score” value rises from -0.057 to 0.158.

Compared with CCCGCCGC, AACACTTC is lower in “PBM E-score” value: 0.31 for the first, 0.135 for the second.

Going from AACACTGG to CCCATAAA, the “PBM E-score” value falls from -0.00819 to -0.0663.

First: GTGCAAGA
Second: GCCGCCCC
The “PBM E-score” value of the first is lower: -0.145 for the first, 0.307 for the second.

First: GCCGCCGC
Second: GCCGCCCA
The “PBM E-score” value of the first is lower: -0.0603 for the first, 0.0226 for the second.

Going from CTTCCCTC to CAGACATA, the “PBM E-score” value rises from -0.0689 to 0.0544.

First: ATTTTTCA
Second: AATTTCCG
The “PBM E-score” value of the first is higher: 0.222 for the first, 0.211 for the second.

Compared with ATTTTCCC, ATTTTCCG is higher in “PBM E-score” value: 0.173 for the first, 0.318 for the second.

Compared with ATTTTTCG, AATTTTCG is lower in “PBM E-score” value: 0.294 for the first, 0.128 for the second.

Going from AGATACAT to CCCTAGTA, the “PBM E-score” value rises from 0.00257 to 0.0343.

Compared with CGAGGACA, AAGCAGTG is higher in “PBM E-score” value: -0.0668 for the first, 0.0293 for the second.

Going from AACAAACC to AACAGAAG, the “PBM E-score” value falls from 0.116 to -0.0718.

First: CACAAAGC
Second: GACAGAAA
The “PBM E-score” value of the first is lower: 0.0779 for the first, 0.168 for the second.

Going from AACAAAAA to AACAGAAA, the “PBM E-score” value falls from 0.332 to 0.311.

Going from TACAAACA to AACAAGCC, the “PBM E-score” value falls from 0.21 to -0.125.

First: AACAAAAG
Second: AACAAAAC
The “PBM E-score” value of the first is lower: 0.119 for the first, 0.236 for the second.

Going from AACAAAGC to AACAAACA, the “PBM E-score” value falls from 0.294 to 0.269.

First: CGTGCGTA
Second: TATAACAA
The “PBM E-score” value of the first is lower: -0.0557 for the first, 0.215 for the second.

Going from CTTGAGTA to CCTGTCGA, the “PBM E-score” value rises from -0.208 to -0.122.

First: GCCAACTA
Second: GTTCCGAA
The “PBM E-score” value of the first is lower: -0.196 for the first, 0.137 for the second.

Compared with ACTTCCAT, ACGCTGCG is lower in “PBM E-score” value: 0.0326 for the first, -0.0283 for the second.

First: CCGCCCCG
Second: CCGCCCCC
The “PBM E-score” value of the first is higher: 0.408 for the first, -0.00614 for the second.

Going from CCGCCCGG to GCGCCCCA, the “PBM E-score” value rises from -0.0452 to 0.056.

First: ACGCCCCA
Second: CCGCCCCA
The “PBM E-score” value of the first is lower: 0.239 for the first, 0.417 for the second.

First: AACAGCGC
Second: CACTGTTA
The “PBM E-score” value of the first is higher: -0.0225 for the first, -0.0596 for the second.

Going from ATTCCTAG to CCGCAAGC, the “PBM E-score” value falls from 0.0776 to -0.226.

Going from GCACGCCA to GTTTTACA, the “PBM E-score” value rises from -0.201 to 0.296.

Compared with ATTTTACA, CCTTTACA is lower in “PBM E-score” value: 0.113 for the first, -0.103 for the second.

First: CTTTTACA
Second: GTTTTATA
The “PBM E-score” value of the first is lower: 0.269 for the first, 0.399 for the second.

Compared with CTTTTATA, GGTTTACA is lower in “PBM E-score” value: 0.0308 for the first, -0.0303 for the second.

Compared with ATTTTATA, CTTTTACC is lower in “PBM E-score” value: 0.199 for the first, 0.0888 for the second.

Going from AGCTAGCT to CACTTTGA, the “PBM E-score” value rises from -0.0845 to -0.032.

Compared with GGTTCTCA, ATCTGCCC is lower in “PBM E-score” value: 0.0128 for the first, -0.153 for the second.

Going from ATACGTGG to TGCCTGAA, the “PBM E-score” value rises from -0.0972 to -0.0642.

Compared with CTGTCAAG, CAATCTTC is higher in “PBM E-score” value: -0.2 for the first, 0.144 for the second.

Going from CACCATCG to CCCGAGTC, the “PBM E-score” value rises from -0.197 to 0.0359.

First: ATTTAATG
Second: ATTTAAGG
The “PBM E-score” value of the first is higher: 0.272 for the first, 0.00576 for the second.

First: ATTTAATA
Second: GTTTAATA
The “PBM E-score” value of the first is higher: 0.267 for the first, 0.179 for the second.

CTTTAATA and ATTTAATC are the same in “PBM E-score” value: 0.209 for the first, 0.209 for the second.

Compared with CACTTATG, ATGGGTTC is lower in “PBM E-score” value: 0.00871 for the first, -0.094 for the second.

With AGATAGAA the “PBM E-score” value was -0.0615.
